In PubChem BioAssay AID1159580 (chemical genetic matrix, 2015):
Values joined by “and” are separate entries in the source; they are usually repeats but may differ in a detail not shown here. Equal values may be shown once. Among all 5,500 compounds or so, about 2,000 (36%) were called active. Inconclusive results (about 18%) are left out. No stated cut-off is given here; in the data, active means normalized growth mostly below about 0.91 (no sharp cut-off); inconclusive means no clear call, values can overlap the other calls; inactive means mostly above about 0.92. The list shows a part of the results.

Assay: chemical genetic growth profiling, strain panel (AID 1159580);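 further: tested at 20 µM; growth read once vehicle control cultures reached saturation at 30 °C; 1 = growth at the plate median or of vehicle wells; lower values mean less growth of the strain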
Details: S. cerevisiae deletion strains, growth OD

Measured: normalized growth

CC1(C)O[C@H]2[C@H](O)C[C@](O)(C(N)=O)C[C@H]2O1
inactive: locus YAL013W, strain DEP1, active compounds read low 1.01 | locus YAL021C, strain ccr4, active compounds read low 0.996 | locus YAL026C, strain drs2, active compounds read low 1.04 | locus YAL030W, strain snc1, active compounds read low 1.01 | locus YBL061C, strain skt5, active compounds read low 1.01 | locus YBR009C, strain hhf1, active compounds read low 1.02 | locus YBR021W, strain FUR4, active compounds read low 1.02 | locus YBR023C, strain chs3, active compounds read low 1.02 | locus YBR171W, strain sec66, active compounds read low 1.03 | locus YBR229C, strain ROT2, active compounds read low 1.03 | locus YBR231C, strain swc5, active compounds read low 1.01 | locus YBR279W, strain paf1, active compounds read low 1.01 | locus YCL011C, strain gbp2, active compounds read low 1.01 | locus YCL016C, strain dcc1, active compounds read low 1.01 | locus YCL029C, strain bik1, active compounds read low 1.04 | locus YCL061C, strain MRC1, active compounds read low 1.01 | locus YCL069W, strain vba3, active compounds read low 1.02 | locus YCR088W, strain abp1, active compounds read low 1.01 | locus YDL005C, strain med2, active compounds read low 1.01 | locus YDL035C, strain GPR1, active compounds read low 1.05 | locus YDL040C, strain nat1, active compounds read low 1.01 | locus YDL074C, strain BRE1, active compounds read low 1.12 | locus YDL101C, strain DUN1, active compounds read low 1.03 | locus YDL185W, strain tfp1, active compounds read low 1.02 | locus YDL192W, strain arf1, active compounds read low 1.05 | locus YDR001C, strain nth1, active compounds read low 1.01 | locus YDR069C, strain doa4, active compounds read low 1.01 | locus YDR101C, strain arx1, active compounds read low 1.01 | locus YDR137W, strain rgp1, active compounds read low 1.04 | locus YDR159W, strain sac3, active compounds read low 1.06 | locus YDR162C, strain NBP2, active compounds read low 1.04 | locus YDR195W, strain ref2 1.01 | locus YDR297W, strain sur2, active compounds read low 1.01 | locus YDR318W, strain mcm21, active compounds read low 1.04 | locus YDR334W, strain swr1, active compounds read low 1.03 | locus YDR335W, strain msn5, active compounds read low 1.02 | locus YDR388W, active compounds read low 1.01 | locus YDR392W, strain spt3, active compounds read low 0.959 | locus YDR502C, strain sam2, active compounds read low 1.03 | locus YEL003W, strain gim4, active compounds read low 1.02 | locus YEL037C, strain rad23, active compounds read low 1.02 | locus YEL061C, strain CIN8 (second series), active compounds read low 1.02 | locus YER015W, strain faa2, active compounds read low 1.02 | locus YER016W, strain bim1, active compounds read low 1.01 | locus YER110C, active compounds read low 1.03 | locus YER111C, strain swi4, active compounds read low 0.996 | locus YER155C, strain BEM2 (second series), active compounds read low 1.03 | locus YER155C, strain BEM2, active compounds read low 0.997 | locus YER167W, strain BCK2, active compounds read low 1.02 | locus YFR010W, strain ubp6, active compounds read low 1.04 | locus YGL078C, strain dbp3, active compounds read low 1.04 | locus YGL086W, strain mad1, active compounds read low 1.01 | locus YGL167C, strain pmr1, active compounds read low 1.02 | locus YGL173C, strain kem1, active compounds read low 1.03 | locus YGL227W, strain vid30, active compounds read low 1.01 | locus YGL240W, strain doc1, active compounds read low 1.01 | locus YGL248W, strain PDE1, active compounds read low 1.05 | locus YGL253W, strain hxk2, active compounds read low 1.03 | locus YGR078C, strain PAC10, active compounds read low 1.04 | locus YGR135W, strain pre9, active compounds read low 1.05 | locus YGR252W, strain gcn5, active compounds read low 1.09 | locus YHR013C, strain ard1, active compounds read low 1.02 | locus YHR027C, strain rpn1, active compounds read low 1.03 | locus YHR030C, strain SLT2, active compounds read low 1.01 | locus YHR079C, strain IRE1 (second series), active compounds read low 1.03 | locus YHR079C, strain IRE1, active compounds read low 0.99 | locus YHR094C, strain hxt1, active compounds read low 1.02 | locus YHR129C, strain ARP1, active compounds read low 1.04 | locus YHR142W, strain chs7, active compounds read low 1.03 | locus YHR200W, strain rpn10, active compounds read low 1.05 | locus YIL066C, strain RNR3, active compounds read low 1.03 | locus YIL073C, strain SPO22, active compounds read low 1.16 | locus YIL125W, strain kgd1, active compounds read low 1.01 | locus YIR030C, strain dcg1, active compounds read low 1.03 | locus YJL092W, strain hpr5, active compounds read low 1.01 | locus YJL095W, strain BCK1 (second series), active compounds read low 1.02 | locus YJL095W, strain BCK1, active compounds read low 1.1 and 1.02 | locus YJL115W, strain asf1, active compounds read low 1.01 | locus YJL129C, strain trk1, active compounds read low 1.01 | locus YJL134W, strain LCB3, active compounds read low 1.01 | locus YJL154C, strain vps35, active compounds read low 1.02 | locus YJL164C, strain tpk1, active compounds read low 1.02 | locus YJL166W, strain qcr8, active compounds read low 1.02 | locus YJL168C, strain set2, active compounds read low 1.02 | locus YJL187C, strain SWE1 (second series), active compounds read low 1.05 | locus YJL187C, strain SWE1, active compounds read low 1.01 | locus YJR043C, strain POL32, active compounds read low 1.05 | locus YJR066W, strain TOR1, active compounds read low 0.951
